From PubChem BioAssay (NCI)
Where “and” joins values, the source holds several entries; their conditions need not be identical. Equal values may be shown once. This is part of a sample that, as a whole, favours compounds with a hit. Of some 83,000 tested, about 20% had one in any assay.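 For each line, cells grew in 96-well plates with the test compound present at a single concentration for 48 hours.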 Unmarked numbers belong to inactive results.

System: EKVX NSCLC
Assay: NCI-60 one-dose screen, 48 h (100 = growth as untreated, 0 = no growth, -100 = all killed)
Settings: 0.01 µM
Method: Growth inhibition of the EKVX human Non-Small Cell Lung tumor cell line is measured as a screen for anti-cancer activity. Cells are grown in 96 well plates and exposed to the test compound for 48 hours. Compounds are tested at a single concentration, which is 10^-5 M for most compounds. The reported endpoint is percent growth (GI% or GIPRCNT), where numbers from 0 - 100% represent growth inhibition, and numbers from -100% - 0 represent cell death. For example, a value of 40 represents 60% growth inhibition. A value of 0 means no net growth occurred over the course of the experiment. A value of -40 indicates 40% of cells at the beginning of the experiment died by the end of the experiment. A value of -100 means all cells are dead at the end of the experiment.
NCI-60 Human Tumor Cell Lines Screen was performed using the standard one-dose NCI protocol, which is described in more detail at https://dtp.cancer.gov/discovery_development/nci-60/default.htm.
Compounds with GIPRCNT values below 10 were considered active. Activity score was based on GIPRCNT using the following formula: […]
Score is 0 for GIPRCNT values of 100 or above, 50 for GIPRCNT values of 0, and 100 for GIPRCNT values of -100.

CC(=O)O[C@H]1C(=O)[C@@]2(C)[C@H]([C@H](OC(=O)c3ccccc3)[C@]3(O)C[C@H](OC(=O)[C@H](O)[C@@H](NC(=O)c4ccccc4)c4ccccc4)C(C)=C1C3(C)C)[C@]1(OC(C)=O)CO[C@@H]1C[C@@H]2O gave a growth of 60.7%.

Same assay, conditions: 2.5 µM

With CC(=O)O[C@H]1C(=O)[C@@]2(C)[C@H]([C@H](OC(=O)c3ccccc3)[C@]3(O)C[C@H](OC(=O)[C@H](O)[C@@H](NC(=O)c4ccccc4)c4ccccc4)C(C)=C1C3(C)C)[C@]1(OC(C)=O)CO[C@@H]1C[C@@H]2O the growth was 35%.

Same assay, conditions: 5 µM

Compound CC(=O)O[C@H]1C(=O)[C@@]2(C)[C@H]([C@H](OC(=O)c3ccccc3)[C@]3(O)C[C@H](OC(=O)[C@H](O)[C@@H](NC(=O)c4ccccc4)c4ccccc4)C(C)=C1C3(C)C)[C@]1(OC(C)=O)CO[C@@H]1C[C@@H]2O has a growth of 40.5%.

Same assay, conditions: 10 µM

Going from Cn1c2nc3ccccc3c-2nc2ccccc21 to Cc1c(-c2ccccc2)[nH]c2ccccc12, the growth rises from 81.2% to 104%.

Compared with NCc1c(O)ccc2ccccc12, Nc1nc(N)c2cc(Sc3ccc4ccccc4c3)ccc2n1 is lower in growth: 106% for the first, 38.2% for the second.

Going from CCOC(=O)[C@]1(Br)CC[C@@]1(Br)C(=O)OCC to CC[C@@]1(OC(=O)CN(C)C)C(=O)OCc2c1cc1n(c2=O)Cc2cc3c(N)cccc3nc2-1, the growth falls from 99.5% to 18.2%.

Going from O=C1C=CC(=O)N1c1ccc(N2C(=O)C=CC2=O)cc1 to COc1ccc(C(C#N)=C2C=CC(=NO)C=C2)cc1, the growth rises from 90.8% to 125%.

Compared with Cc1cc(N=C2C=CC(=[N+](C)C)C=C2)c(N)cc1N, CCC(C)(c1ccc(O)c(C)c1)c1ccc(O)c(C)c1 is lower in growth: 85.4% for the first, 82.5% for the second.

First: COc1ccc2c(c1)[nH]c1c(/C=C/c3ccccc3)nccc12
Second: CN(C)c1ccc(/C=C/c2ccnc3ccccc23)cc1N
The growth of the first is higher: 62.2% for the first, 52.5% for the second.

First: O=C(CNS(=O)(=O)Cc1ccccc1)NNc1ccccc1
Second: O=[N+]([O-])c1cc(S(=O)(=O)Nc2ccccc2)ccc1Cl
The growth of the first is lower: 53.3% for the first, 86.1% for the second.

Going from C=C1N(C)c2ccc(Cl)cc2C1(C)C to O=S(=O)(c1cc(Cl)ccc1O)c1cc(Cl)ccc1O, the growth rises from 25.2% to 100%.

Compared with O=C1C(Cl)=C(Cl)C(Cl)(Cl)C(Cl)C1(Cl)Cl (stereo not given), Cc1cc(Cl)ccc1NC(=O)/C(Cl)=C1/Sc2ccccc2NC1=O is lower in growth: 105% for the first, 70.4% for the second.

Compared with O=C1c2cccc3cc([N+](=O)[O-])cc(c23)C(=O)N1CCN1CCCC1, COc1ccc(N)c2c1C(=O)c1ccccc1C2=O is higher in growth: 10.9% for the first, 106% for the second.

First: CCC(=O)Oc1ccc(/C=N/NC(N)=S)nc1
Second: CN(CC(=O)O)c1ccc(/C=C/c2ccnc3ccccc23)cc1
The growth of the first is higher: 86.3% for the first, 69.6% for the second.

Going from O=c1[nH]cc(/C=N\Nc2ccccc2)c(=O)[nH]1 to O=Nc1ccc(Nc2ccccc2)cc1, the growth rises from 56.4% to 89.2%.

Going from Cc1cc(C)c(N2C(=O)CC(Sc3ccccc3N)C2=O)c(C)c1 (stereo not given) to N#C/C(=C/N1C(=O)/C(=C/c2ccc([N+](=O)[O-])cc2)SC1=S)c1nc2ccccc2s1, the growth falls from 87.1% to 82.3%.

First: Cn1ncc2cc3c(Nc4ccc(Cl)cc4)cccc3nc21
Second: COc1ccc2oc(-c3ccc(Cl)cc3)c(N3CCN(C)CC3)c2c1
The growth of the first is higher: 76.7% for the first, 50.7% for the second.

Compared with COc1cccc(C(c2cc3c(cc2O)OCO3)N2CCOCC2)c1OC (stereo not given), O=C(O)c1ccccc1.[Ag] is higher in growth: 97.7% for the first, 103% for the second.

Compared with CC1CCC2(C(=O)O)CCC3(C)C(=CCC4C5(C)CC(O)C(O)C(C)(CO)C5C(O)CC43C)C2C1C (stereo not given), Cc1cc(O)c2c(c1O)C(=O)C13C(=C2O)C(=O)C2C(O)C1C1C(O)C3C(=O)C3=C(O)c4c(O)cc(C)c(O)c4C(=O)C321 (stereo not given) is lower in growth: 113% for the first, 44.3% for the second.

Going from S=C1SCN(CCc2ccccc2)CN1CCc1ccccc1 to N#CC(=C1C=CC(=NO)C=C1)c1ccccc1, the growth falls from 109% to 55.1%.

With S=P(N1CC1)(N1CC1)N1CC1 the growth was 107% and 90.2%.
For CC(=O)O[C@H]1C(=O)[C@@]2(C)[C@H]([C@H](OC(=O)c3ccccc3)[C@]3(O)C[C@H](OC(=O)[C@H](O)[C@@H](NC(=O)c4ccccc4)c4ccccc4)C(C)=C1C3(C)C)[C@]1(OC(C)=O)CO[C@@H]1C[C@@H]2O, the growth was 47.1% and 41.5%.

Same assay, conditions: 100 µM

S=P(N1CC1)(N1CC1)N1CC1 was tested, and the growth was 101%.
